ALOX15B inhib – inhibitors of human 15-lipoxygenase 2 (ALOX15B). O15296. purified 15hLO-2, xylenol orange hydroperoxide absorbance. Potency, µM (top dose mostly 57.1 µM), for the others: at the top dose activity change, negative = inhibition, most hits filed as inhibitors. 0.56% of 110,000 active. AID 881; note: potency is the fitted concentration of half-maximal effect; nearly all actives have a fitted effect of over 60% in size
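Purified human 15hLO-2 (50 nM) preincubated 15 min with compound, then 45 uM arachidonic acid for 90 min at RT in 25 mM Hepes pH 7.5, 0.01% Triton X-100. Hydroperoxide detected by Fe-xylenol orange; 573/405 nm absorbance ratio.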
PNC assembly inh – inhibitors of perinucleolar compartment assembly. activity change (PNC), negative = inhibition, % at 10 µM. PC3M PTB-GFP, PNC prevalence imaging, 16 h; hits give low values. 3.1% of 140,000 active. AID 2417;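 active = readout at or below -70, meaning at least 70% loss of cells showing the perinucleolar compartment, a nuclear body marking cancer cells; inconclusive = readout between -30 and a set limit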;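 note: plate controls were DMSO wells for no effect and camptothecin positive control wells for full effect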
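PC3M cells stably expressing PTB-GFP, 750–1000 cells/well, treated 16 h at 37 °C with compound (23 nl of library stock), in duplicate. After paraformaldehyde fixation and Hoechst stain, imaged at 20x; PNC prevalence scored by image analysis.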
IMPase inh – cell-permeable inhibitors of inositol monophosphatase (IMPase); P97697; CHO-M1 cells, IP1 accumulation, HTRF TR-FRET ratio; inhibition (IP1 accumulation), % at 46.1 µM; 120,000 tested, under 10 active; active = well fitted curve in the direction sought with a large enough effect in the signal ratio, not every such curve was filed as active; inconclusive = small, poorly fitted or top-dose-only effect, or a change in a side signal; inactive = no such curve, though single readings can be large or run the other way; the % refers to the signal ratio;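 note: cells stimulated with carbachol in lithium chloride buffer; plate controls were DMSO basal wells for no effect and reference inhibitor wells for full effect; higher means more IMPase inhibition seen as more IP1 and lower FRET ratio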
Target sequence (P97697 whole entry, looked up): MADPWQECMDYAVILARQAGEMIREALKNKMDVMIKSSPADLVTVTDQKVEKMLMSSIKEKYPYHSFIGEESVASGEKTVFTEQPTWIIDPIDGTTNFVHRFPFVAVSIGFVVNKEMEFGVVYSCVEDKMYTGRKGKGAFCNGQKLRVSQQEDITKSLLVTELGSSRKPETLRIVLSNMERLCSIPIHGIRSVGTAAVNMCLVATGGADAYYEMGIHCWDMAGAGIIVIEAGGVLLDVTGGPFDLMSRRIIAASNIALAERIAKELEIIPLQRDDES
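CHO-M1, 2000 cells/well, cultured 16–30 h; cpd up to 46 uM; carbachol (50 uM solution, stimulation buffer w/ 50 mM LiCl, pH 7.4), 30 min 37C; IP-One TR-FRET, 10 min RT; Ex 320/Em 665, 620; Hill-fit AC50.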
12-hLO inh – inhibitors of human 12-lipoxygenase (ALOX12); Potency, µM (highest dose often 57.1 µM), for the others: at the highest dose activity change, negative = inhibition, usual class: inhibitors; purified 12-hLO, xylenol orange hydroperoxide absorbance; 0.12% of 150,000 active; P18054; note: potency is the fitted concentration of half-maximal effect; nearly all actives have a fitted effect of over 55% in size
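Purified human 12hLO (150 nM final) was preincubated with compounds for 15 min at room temperature in 25 mM Hepes pH 7.0, 0.01% Triton X-100, then reacted with 40 uM arachidonic acid for 30 min. Hydroperoxide was detected with ferrous iron/xylenol orange.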
An asterisk follows results filed as active; ! = repeats disagree; [ ] = remark or other dose. An excerpt weighted towards active compounds, which were near 3% of everything screened. Unless noted, calls come from the whole dose curve; as a rule, active = well fitted curve in the direction sought with a large enough effect; inconclusive = small, poorly fitted or top-dose-only effect, or another doubt; inactive = no such curve, though single readings can be large; an effect the other way counts as inactive or inconclusive. Unless noted, % is set by controls: 0 for no effect and ±100 for the full control effect.

Results for Cc1cc(C)cc(OCC(=O)NCC2CCCO2)c1 (configuration not stated) ?
ALOX15B inhib: 1.9%; PNC assembly inh: 64.4; IMPase inh: -3.2; 12-hLO inh: -0.8%

Results for CCOc1ccc(C(=O)Nc2ccc3c(c2)OCO3)cc1OCC ?
ALOX15B inhib: -3.1%; PNC assembly inh: inconclusive; IMPase inh: 3.0; 12-hLO inh: -0.8%

What do the screens show for `O=C(/C=C/c1ccccc1Cl)N(Cc1ccccc1)C1CCS(=O)(=O)C1` (configuration not stated)?
PNC assembly inh: -20.7; IMPase inh: -2.4; 12-hLO inh: -0.9%

How did COc1ccc(-c2nc(NC(=O)c3cc(C(C)(C)C)nn3C)sc2C)cc1 do in these assays?
ALOX15B inhib: 34.9%; PNC assembly inh: -13.8; IMPase inh: 21.0; 12-hLO inh: inconclusive

How did Cc1cc(C)c(-c2csc(NC(=O)c3n[nH]c(=O)c4ccccc34)n2)c(C)c1 do in these assays?
PNC assembly inh: -89.3*; IMPase inh: -4.3; 12-hLO inh: -2.1%

Results for COc1cc(NS(=O)(=O)c2cccc3nsnc23)cc(OC)c1 ?
ALOX15B inhib: -6.4%; PNC assembly inh: -82.0*; IMPase inh: 5.9; 12-hLO inh: -6.3%

Results for O=c1cc2c(nn1Cc1ccccc1Cl)-c1ccccc1CC2 ?
ALOX15B inhib: -19.9%; PNC assembly inh: -18.8; IMPase inh: -1.1; 12-hLO inh: -9.7%

What do the screens show for `O=C(c1cccs1)N1CCN(Cc2ccccc2)CC1`?
PNC assembly inh: -109.0*; 12-hLO inh: 2.3%

What do the screens show for `CCOc1ccc(OC(=O)c2cccnc2)cc1`?
ALOX15B inhib: 2.3%; PNC assembly inh: inconclusive; IMPase inh: -11.3; 12-hLO inh: 0.3%

How did CCOC(=O)c1oc2ccccc2c1CN1CCN(C(=O)c2ccccc2)CC1 do in these assays?
PNC assembly inh: -109.4*; IMPase inh: 12.8; 12-hLO inh: -3.9%

What do the screens show for `Cc1ccc(S(=O)(=O)NC(CC(=O)N2CCc3ccccc32)c2ccco2)cc1` (configuration not stated)?
ALOX15B inhib: -5.2%; PNC assembly inh: 15.6; IMPase inh: 13.6; 12-hLO inh: -8.0%

What do the screens show for `Cn1ncc(Br)c1C(=O)N/N=C/c1ccc(OS(=O)(=O)c2ccccc2)cc1`?
PNC assembly inh: -80.5*; IMPase inh: inconclusive; 12-hLO inh: -0.7%

What do the screens show for `N=c1c(C(=O)NC2CCCC2)cc2c(=O)n3ccccc3nc2n1C1CCCC1`?
ALOX15B inhib: -15.8%; PNC assembly inh: 92.2; IMPase inh: 5.2; 12-hLO inh: 31.6µM*

How did Cn1cc(/C=N/n2cnc3scc(-c4ccc(Cl)cc4)c3c2=O)c2ccccc21 do in these assays?
ALOX15B inhib: inconclusive; PNC assembly inh: -99.0*; IMPase inh: 0.8; 12-hLO inh: -0.7%

Results for Cc1ccccc1Nc1nnc(-c2ccc(C)c(S(=O)(=O)NCC3CCCO3)c2)c2ccccc12 (configuration not stated) ?
IMPase inh: 3.2

What do the screens show for `COc1ccc(NC(=O)/C(C#N)=C/c2ccc(Br)o2)cc1`?
ALOX15B inhib: -7.8%; PNC assembly inh: -1.1; IMPase inh: -7.1; 12-hLO inh: -2.6%

How did Cc1ccc(C)c2c1[nH]c1ccc([N+](=O)[O-])cc12 do in these assays?
ALOX15B inhib: -14.6%; PNC assembly inh: 5.5; IMPase inh: -3.9; 12-hLO inh: -3.5%

What do the screens show for `Cc1ccc(N=c2ssnc2Cl)cc1`?
ALOX15B inhib: inconclusive; PNC assembly inh: inconclusive; IMPase inh: inconclusive; 12-hLO inh: 28.2µM*

What do the screens show for `CN(C)c1ccc(N/C=C/C(=O)c2ccco2)cc1`?
ALOX15B inhib: 25.1µM*; PNC assembly inh: inconclusive; IMPase inh: 32.0; 12-hLO inh: -14.9%

How did NC(=O)c1cc2ccccc2o/c1=N\NC(=O)c1ccco1 do in these assays?
PNC assembly inh: -119.3*; IMPase inh: 7.3; 12-hLO inh: -2.3%

How did O=C(c1cccs1)N1CCc2ccccc21 do in these assays?
ALOX15B inhib: -2.8%; PNC assembly inh: inconclusive; IMPase inh: -0.6; 12-hLO inh: -5.6%

Results for CS(=O)(=O)N(Cc1ccco1)CC(O)Cn1cc(C=O)c2ccccc21 (configuration not stated) ?
ALOX15B inhib: -4.7%; PNC assembly inh: -88.2*; IMPase inh: -9.8; 12-hLO inh: 12.6%

Results for CC1CCc2c(sc(NC(=O)CN3CCN(C(=O)c4ccco4)CC3)c2C#N)C1 (configuration not stated) ?
ALOX15B inhib: 4.6%; PNC assembly inh: -116.6*; IMPase inh: -0.1; 12-hLO inh: -7.5%
